High-throughput results: PubChem BioAssay, National Center for Advancing Translational Sciences (NCATS)
nsP2pro inh – Primary qHTS for inhibitors of NSP2Pro chikungunya virus (CHIKV); FRET peptide cleavage, nsP2pro, fluorescence 1 h; Potency, µM (titrated, usually from 24.9 µM), for inactives: at the highest dose activity change, negative = inhibition, hits mostly inhibitors; hit rate 1.1% among 31,000; AID 1964107, 2024; further: nearly all actives have a fitted effect of over 60% in size
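Enzyme 150 nM, substrate 2.5 uM (both final); Tris-HCl 10 mM pH 8.0 + 0.01% Tween 20; cpd up to 25 uM, 7 pts; 15 min preinc., 1 h RT; fluorescence ex 525/em 598.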
nsP2 cell sec – Secondary cell base assay for inhibitors of NSP2Pro Chikungunya virus (CHIKV); shares compounds with nsP2pro inh; cell-based CHIKV nsP2 protease reporter assay; Potency, µM (series often up to 51.1 µM), without a hit: top-dose activity change, negative = inhibition, actives largely listed as inhibitors; hit rate 10% among 450; AID 1964100, 2024; further: nearly all actives have a fitted effect of over 70% in size
CHIKV NSP2 FL – Selectivity profile for inhibitors of NSP2Pro chikungunya virus (CHIKV): Full length NSP2 enzyme counterscreen (CHIKV-NSP2); shares compounds with nsP2pro inh; Full-length CHIKV NSP2 protease enzymatic counterscreen; Potency, µM (highest dose often 50.7 µM), for inactives: at the top dose activity change, negative = inhibition, most hits filed as inhibitors; hit rate 39% among 410; AID 1964101, 2024; further: nearly all actives have a fitted effect of over 65% in size
Furin counterscr – Selectivity profile for inhibitors of NSP2Pro chikungunya virus (CHIKV): Human furin counterscreen. shares compounds with nsP2pro inh. Recombinant human furin enzymatic counterscreen, fluorogenic substrate. Potency, µM (series often up to 50.6 µM), without a hit: at the highest dose activity change, negative = inhibition, most hits filed as inhibitors. hit rate 6% among 410. AID 1964102, 2024
Target sequence (P09958 whole entry, looked up): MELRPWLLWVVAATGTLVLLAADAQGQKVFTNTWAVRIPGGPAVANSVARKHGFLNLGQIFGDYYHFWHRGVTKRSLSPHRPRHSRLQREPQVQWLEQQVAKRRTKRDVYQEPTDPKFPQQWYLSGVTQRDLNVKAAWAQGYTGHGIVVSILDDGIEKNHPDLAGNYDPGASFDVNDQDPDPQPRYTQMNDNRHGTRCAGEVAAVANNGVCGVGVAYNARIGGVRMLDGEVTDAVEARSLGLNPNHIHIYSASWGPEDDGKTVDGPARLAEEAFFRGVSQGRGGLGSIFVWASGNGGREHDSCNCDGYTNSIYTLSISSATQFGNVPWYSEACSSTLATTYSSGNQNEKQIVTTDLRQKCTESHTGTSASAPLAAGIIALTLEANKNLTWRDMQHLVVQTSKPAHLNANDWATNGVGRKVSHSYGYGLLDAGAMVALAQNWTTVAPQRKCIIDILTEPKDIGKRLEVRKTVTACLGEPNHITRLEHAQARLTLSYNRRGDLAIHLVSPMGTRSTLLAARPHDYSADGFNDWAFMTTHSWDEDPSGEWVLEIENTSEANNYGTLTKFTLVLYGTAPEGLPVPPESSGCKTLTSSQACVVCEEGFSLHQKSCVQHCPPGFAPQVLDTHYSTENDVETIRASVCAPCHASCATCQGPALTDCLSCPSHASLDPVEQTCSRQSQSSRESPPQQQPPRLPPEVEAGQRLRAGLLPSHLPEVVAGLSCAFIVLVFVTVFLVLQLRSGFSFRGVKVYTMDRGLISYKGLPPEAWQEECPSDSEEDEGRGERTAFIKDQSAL
nsP2 NS23 pep – Selectivity profile for inhibitors of NSP2Pro chikungunya virus (CHIKV): Endogenous NS2/3 peptide Counterscreen; shares compounds with nsP2pro inh; Purified CHIKV nsP2 protease, endogenous NS2/3 peptide cleavage; Potency, µM (highest dose often 51 µM), for inactives: top-dose activity change, negative = inhibition, hits mostly inhibitors; hit rate 34% among 410; AID 1964103, 2024; further: nearly all actives have a fitted effect of over 55% in size
Papain counter – Selectivity profile for inhibitors of NSP2Pro chikungunya virus (CHIKV): Papain Counterscreen; shares compounds with nsP2pro inh; purified papain protease activity, enzymatic inhibition; Potency, µM (top dose mostly 51 µM), inactives show top-dose activity change, negative = inhibition, most hits filed as inhibitors; hit rate 5% among 410; AID 1964104, 2024
nsP2pro confirm – Confirmatory qHTS for inhibitors of NSP2Pro chikungunya virus (CHIKV); hit rate 43% among 410; shares compounds with nsP2pro inh; CHIKV nsP2 protease enzymatic activity, qHTS; AID 1964105, 2024; Potency, µM (top dose mostly 25.5 µM), for inactives: at the highest dose activity change, negative = inhibition, actives largely listed as inhibitors; further: nearly all actives have a fitted effect of over 75% in size
HCV NS3 counter – Selectivity profile for inhibitors of NSP2Pro chikungunya virus (CHIKV): NS34A-HCV Counterscreen; HCV NS3/4A protease biochemical counterscreen; Potency, µM (series often up to 50.9 µM), most hits filed as inhibitors; hit rate 20% among 410; shares compounds with nsP2pro inh; further: nearly all actives have a fitted effect of over 55% in size
* = called active by the depositor; ! = repeats disagree; [ ] = another dose, or the depositor's remark. The sample as a whole holds a higher share of hits than the screen did. The call rests on the fitted dose curve. On the % scale 0 is the no-effect control and ±100 the full control effect; potency means the concentration at half of the fitted maximal effect.

What do the screens show for `COCCn1c(C)cnc1CCNS(=O)(=O)c1cc(OC)ccc1OC`?
nsP2pro inh: 1%

Results for CC1=CCC(O)C2(C)CCC3C(C)C(=O)OC3C12 (configuration not stated) ?
nsP2pro inh: -1%

Results for O=C(NCC(c1cccnc1)N1CCc2ccccc2C1)c1ccc(F)c(F)c1 (configuration not stated) ?
nsP2pro inh: inconclusive; nsP2 cell sec: -12%

How did O=C1Nc2ccccc2CN(Cc2ccccc2)C12CCNC2 (configuration not stated) do in these assays?
nsP2pro inh: inconclusive; nsP2 cell sec: 43%

What do the screens show for `CCCCCCCCCCCCCCCCCC(=O)NCCCC[C@H](NC(=O)CC[C@@H](NC(=O)[C@H](C)NC(=O)[C@@H](C)O[C@H]1[C@H](O)[C@@H](CO)OC(O)[C@@H]1NC(C)=O)C(N)=O)C(=O)O` (some centres not stated)?
nsP2pro inh: -8%

How did O=C(CN1CCN(c2ccc(Cl)cc2)CC1)Nc1ccc(F)cc1F do in these assays?
nsP2pro inh: -23%

What do the screens show for `Cn1cc(Br)c(C2N=C(Nc3nc4ccccc4o3)NC3=C2C(=O)CCC3)n1` (configuration not stated)?
nsP2pro inh: inactive

What do the screens show for `CCCCCCCCCC(=O)O`?
nsP2pro inh: -16%

How did CCN1CCC(=C2c3ccccc3CCc3ccccc32)C1C (configuration not stated) do in these assays?
nsP2pro inh: -12%

How did CCOC(=O)CSc1nc2ccc(NC(=O)c3ccc(Cl)cc3)cc2s1 do in these assays?
nsP2pro inh: inconclusive; nsP2 cell sec: -7%

Results for COc1ccc(Oc2c(Cl)cnn(-c3cc(C)cc(C)c3)c2=O)cc1 ?
nsP2pro inh: 0%

What do the screens show for `CN(CCC1CCCO1)c1ncnc2ccc(-c3ccc4c(c3)OCO4)cc12` (configuration not stated)?
nsP2pro inh: -5%

Results for O=C1CO[C@H]2CCN(Cc3ccc4c(c3)CCO4)CC[C@@H]2N1Cc1ccccc1 ?
nsP2pro inh: inactive

Results for Cc1ccc(S(=O)(=O)Nc2cnccc2C(=O)Nc2ccc(-n3cncn3)cc2)cc1 ?
nsP2pro inh: inactive

What do the screens show for `Cc1ccccc1-c1nccc2c(=O)cc(C3=CCOCC3)oc12`?
nsP2pro inh: -18%[39.2 µM]

How did COc1cccc2c1C(=O)c1c(O)c3c(c(O)c1C2=O)C[C@@](O)(C(=O)CO)C[C@@H]3O[C@H]1C[C@H](N)[C@H](OC2CCCCO2)[C@H](C)O1 (some centres not stated) do in these assays?
nsP2pro inh: 181%

What do the screens show for `Cc1ccc(C(=O)N2CCC(N3C(=O)c4c(c(C)nn4-c4ccccc4)C3C)CC2)cc1` (configuration not stated)?
nsP2pro inh: inactive

What do the screens show for `CCOC(=O)[C@H]1O[C@@H]1C(=O)N[C@@H](CC(C)C)C(=O)NCCC(C)C`?
nsP2pro inh: 8.8µM*; nsP2 cell sec: -9%; CHIKV NSP2 FL: 16µM*; Furin counterscr: -9%; nsP2 NS23 pep: inconclusive; Papain counter: 1.2µM*; nsP2pro confirm: 8µM*; HCV NS3 counter: inactive

What do the screens show for `COc1ccc(-c2cc3n(n2)CCCN(C(=O)c2cc(CN4CCOCC4)on2)C3)cc1`?
nsP2pro inh: 16%

Results for C=C(C(=O)OC)[C@]12O[C@@](C)(CC[C@@]3(O)/C(=C\C)C(=O)O[C@]3(C)C[C@@H]1OC(=O)C(CO)CN1CCCC1C(=O)O)CC2=O (some centres not stated) ?
nsP2pro inh: inconclusive; nsP2 cell sec: -3%[17.6 µM]; CHIKV NSP2 FL: 2.4µM*; Furin counterscr: -7%[17.3 µM]; nsP2 NS23 pep: inconclusive; Papain counter: -22%[17.2 µM]; nsP2pro confirm: 2.1µM*; HCV NS3 counter: inconclusive

How did COc1ccc(N2CCN(C(=O)c3cc4ccc5cccnc5c4[nH]3)CC2)cc1 do in these assays?
nsP2pro inh: -9%

Results for CCOc1ccc(CCNC(=O)c2cc3ccccc3n2Cc2ccccn2)cc1OCC ?
nsP2pro inh: 7.9µM*

Results for O=C(Nc1nc(-c2ccccc2)cs1)c1ccncc1NS(=O)(=O)c1ccc(N2CCCC2=O)cc1 ?
nsP2pro inh: inactive

Results for COc1cc(O)cc(O[C@@H]2O[C@H](CO)[C@@H](O[C@@H]3OC[C@](O)(CO)[C@H]3O)[C@H](O)[C@H]2O)c1OC ?
nsP2pro inh: 17%[10 µM]

What do the screens show for `Cc1ccc(-c2cc(C(=O)Nc3ccc(C#N)cc3)c3ccccc3n2)cc1C`?
nsP2pro inh: 5%

Results for Cc1ccc(C(=O)N(CC2CCN(Cc3ccccc3F)CC2)CC2CCCO2)s1 (configuration not stated) ?
nsP2pro inh: 2%

How did CC(=O)O[C@@H]1C[C@H](O)[C@@]23CO[C@H](O)[C@]1(C)C2C[C@@H](O)[C@]1(C)C3C(=O)[C@H](OC(C)=O)[C@@]2(C)[C@H](c3ccoc3)C[C@H]3O[C@]321 (some centres not stated) do in these assays?
nsP2pro inh: -2%[10 µM]

How did COc1ccccc1-c1ccc2c(n1)CN(Cc1ccccc1C)C(=O)CO2 do in these assays?
nsP2pro inh: 4%[39.2 µM]

What do the screens show for `CCOC(=O)c1cn(C2CN(S(=O)(=O)Cc3ccccc3)C2)nn1`?
nsP2pro inh: -8%

Results for Cc1cccc(-n2cnc3cc(C(=O)N4CCCC(C)C4)ccc32)c1 (configuration not stated) ?
nsP2pro inh: 4%

Results for CC(C)N(CCC(=O)c1ccc2ccccc2c1)Cc1ccccc1 ?
nsP2pro inh: 0.56µM*; nsP2 cell sec: inconclusive; CHIKV NSP2 FL: 0.92µM*; Furin counterscr: -12%; nsP2 NS23 pep: 5.8µM*; Papain counter: 96%; nsP2pro confirm: 0.5µM*; HCV NS3 counter: inactive

How did CCOC(=O)c1ccc(O)c2ncc(-c3ccc(C(=N)N)cc3)cc12 do in these assays?
nsP2pro inh: inactive
